High-throughput results as filed in PubChem.
Shown are actives, neighbours in structure and some others; about 3.3% of the full set was active somewhere.
LmPK inhibitor – inhibitors of Leishmania mexicana pyruvate kinase. purified LmPK, Kinase-Glo ATP luminescence, 1 h. Potency, µM (highest dose often 57.5 µM), for inactives: at the top dose activity change, negative = inhibition, most hits filed as inhibitors. actives 0.37% (n = 290,000). AID 1721; also: % is scaled to controls: 0 for no effect and ±100 for the full control effect
Target sequence (Q27686 whole entry, looked up): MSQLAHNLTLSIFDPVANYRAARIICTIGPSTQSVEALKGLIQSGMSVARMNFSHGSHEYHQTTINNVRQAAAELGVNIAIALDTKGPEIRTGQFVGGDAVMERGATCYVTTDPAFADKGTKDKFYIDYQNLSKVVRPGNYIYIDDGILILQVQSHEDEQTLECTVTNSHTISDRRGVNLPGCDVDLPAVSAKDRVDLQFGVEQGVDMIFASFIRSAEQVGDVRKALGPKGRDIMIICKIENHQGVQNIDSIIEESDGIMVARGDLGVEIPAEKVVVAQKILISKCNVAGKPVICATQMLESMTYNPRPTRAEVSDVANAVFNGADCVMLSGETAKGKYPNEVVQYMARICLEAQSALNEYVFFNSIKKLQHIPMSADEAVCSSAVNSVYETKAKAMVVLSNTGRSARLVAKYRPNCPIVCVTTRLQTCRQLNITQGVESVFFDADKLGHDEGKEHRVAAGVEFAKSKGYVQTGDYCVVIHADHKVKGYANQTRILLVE
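Kinase-Glo luminescence read after 1 h RT reaction of 0.1 nM LmPK with 0.5 mM PEP and 0.1 mM ADP. Activity scaled between uninhibited and enzyme-free controls.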
Sm TGR block – S. mansoni TGR enzyme inhibition; Q962Y6; purified TGR, DTNB reduction, TNB absorbance 405 nm; Potency, µM (series often up to 114 µM), for the others: at the highest dose activity change, negative = inhibition, usual class: inhibitors; actives 3% (n = 360,000); also: % is scaled to controls: 0 for no effect and ±100 for the full control effect; nearly all actives have a fitted effect of over 60% in size
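TGR 20 nM + NADPH 100 uM (dispensed conc.), cpd preinc 15 min RT; start with NADPH (500 uM addition) then DTNB (15 mM addition). Kinetic TNB absorbance, 405 nm filter. Four-parameter Hill fit across titration.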
Tb PYK inh – blocks Trypanosoma brucei pyruvate kinase. actives 0.12% (n = 410,000). TbPYK enzyme, Kinase-Glo Plus ATP luminescence, 45 min. Q57TT1. AID 624173. Potency, µM (doses to about 76.8 µM), for inactives: at the highest dose activity, negative = inhibition, usual class: inhibitors; also: % is scaled to controls: 0 for no effect and ±100 for the full control effect; nearly all actives have a fitted effect of over 50% in size
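T. brucei PYK with substrate was exposed to pin-transferred compounds across a concentration series, then started with 130 uM ADP (final). After 45 min at room temperature, Kinase-Glo Plus luminescence was read, normalized and curve-fitted.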
RE007 growth inh – less growth of the S. pombe RE007 Vpr strain; S. pombe RE007 Vpr strain, BacTiter-Glo ATP luminescence, 24 h; Potency, µM (highest dose often 92.2 µM), without a hit: at the top dose activity change, negative = less growth, actives largely listed as inhibitors; actives 0.21% (n = 360,000); active = well fitted falling curve with a large enough effect; inconclusive = small, poorly fitted or top-dose-only effect; inactive = no such curve, though single readings can be large or run the other way; also: % is scaled to controls: 0 for no effect and ±100 for the full control effect; nearly all actives have a fitted effect of over 50% in size
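Fission yeast strain RE007, carrying one chromosomally integrated HIV-1 vpr copy, was seeded at OD 0.01 in PMG+AL medium with 23 nL pinned compound. After 24 h at 30 °C and 99% humidity, viability was read by BacTiter-Glo luminescence.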
NS1 inh – inhibitors of influenza NS1 protein function; Potency, µM (top dose mostly 46.1 µM), inactives show at the top dose activity, positive = more growth; actives 0.4% (n = 270,000); AID 2326; calls by dose curve; also: actives are rising curves; nearly all actives have a fitted effect of over 50% in size
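Compounds were scored for reversing the slow growth caused by influenza A NS1 in S. cerevisiae, measured by optical density at 600 nm. Assay medium contained 2% galactose at pH 6.0; NS1-free yeast of the same strain were the positive control.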
SARS PLpro yeast – SARS-CoV PLP inhibition in yeast; Potency, µM (top dose mostly 32.9 µM), for the others: at the top dose activity, positive = growth rescue, usual class: activators; AID 485353; S. cerevisiae expressing SARS-CoV PLpro, growth rescue; actives 0.19% (n = 330,000); calls by dose curve; also: 0% is about no effect; nearly all actives have a fitted effect of over 55% in size
Starred values were filed as active, the others as inactive; ? = inconclusive; . = no result given; [ ] = another dose, or the depositor's remark. Unless noted, calls follow the shape of the dose curve; as a rule, active = well fitted curve in the direction sought with a large enough effect; inconclusive = small, poorly fitted or top-dose-only effect, or another doubt; inactive = no such curve, though single readings can be large; an effect the other way counts as inactive or inconclusive. Potency is read from the fitted curve at half-maximal effect.

SMILES | LmPK inhibitor | Sm TGR block | Tb PYK inh | RE007 growth inh | NS1 inh | SARS PLpro yeast
CCN(CCCNC(=O)c1cc(Nc2ccccc2OC)nc2ccccc12)c1cccc(C)c1 | . | 21.0% | -0.7% | . | . | .
Cc1ccccc1-c1nnc(CN2CCN(c3ccccn3)CC2)o1 | . | 0.4% | -2.6% | . | . | .
CN(C)CCOC(=O)c1ccc(N)cc1 | . | . | . | . | -5.2% | .
COc1ccc(-c2nc(CS(=O)CC(=O)N3CCCC3)c(C)o2)cc1 (stereo not drawn) | 2.9% | 7.08µM* | 2.9% | 4.5% | 2.8% | -6.9%
O=C(/C=C/c1ccco1)NC(=S)Nc1ccccc1 | 5.2% | ? | -7.8% | ? | 9.5% | -6.1%
O=C(NN=Cc1ccccc1O)C(O)(c1ccccc1)c1ccccc1 | . | . | -5.0% | 0.0% | . | .
Nc1ccc(S(=O)(=O)NC2(C(F)(F)F)NC(=O)N(c3cccc(Cl)c3)C2=O)cc1 (stereo not drawn) | . | 5.5% | 1.9% | . | . | .
CCc1ccc(C2c3c(-c4cc(C)ccc4O)n[nH]c3C(=O)N2Cc2cccnc2)cc1 (stereo not drawn) | . | 12.0% | 3.3% | . | . | .
CCC(C(=O)O)C1CCC(C)C(C(C)C(O)C(C)C(=O)C(CC)C2OC3(C=CC(O)[C@@]4(CC[C@](C)(C5CC[C@@](O)(CC)C(C)O5)O4)O3)C(C)CC2C)O1 (stereo partly drawn) | . | . | -6.3% | . | . | .
O=C(O)CCNc1ncnc2nc[nH]c12 | . | . | . | . | 3.5% | .
O=C(NCc1ccc(Cl)cc1)C(=O)NCC(c1cccnc1)N1CCN(c2ccccc2)CC1 (stereo not drawn) | . | -1.3% | -2.1% | . | . | .
CCOc1cc(C(=O)Nc2cc3c(cc2N2CCCC2)n(C)c(=O)c(=O)n3C)cc(OCC)c1OCC | . | 50.1µM* | -4.0% | . | . | .
O=C(/C=C/c1ccco1)Nc1ccc(N2CCCC2)cc1 | -17.3% | -27.5% | -23.1% | 2.9% | 15.6% | -19.0%
Cc1ccc(S(=O)(=O)NCc2ccco2)cc1C | 0.6% | -20.2% | 0.0% | -11.8% | 7.1% | -2.9%
O=C(Nc1ccc2nc(-c3ccco3)[nH]c2c1)c1cccs1 | -20.2% | 25.1µM* | -12.0% | -12.2% | -54.3% | -46.9%
Cc1ccc(C(=O)NC(=C(Cl)Cl)S(=O)(=O)c2ccc(C)cc2)cc1 | 1.1% | 17.8µM* | -8.4% | 6.9% | 2.2% | -9.1%
C=CCN1c2ccccc2[C@]23C[C@@H](C(=O)OC)N(C(=O)COCc4ccccc4)C2=NC(C(=O)OC)=C(C(=O)OC)[C@H]13 | 0.0%[11.5 µM] | . | . | . | . | .
NC(N)=N/N=C(\c1ccc(Cl)cc1)C1CC1 | . | . | . | . | -9.0% | .
Cc1ccc(S(=O)(=O)CCC(=O)Nc2ccccc2N2CCCC2)cc1 | . | -24.2% | 0.8% | -10.0% | . | -8.4%
Cc1ccc2c(c1)/C(=N/OS(=O)(=O)c1ccccc1)CCS2 | . | . | -14.4% | -2.9% | . | .
COc1cc(CC2C(=O)Nc3ccccc32)cc(C)c1O (stereo not drawn) | 0.1% | 39.8µM* | -6.1% | -4.1% | 5.0% | 3.0%
O=C(NC(=S)NCCc1ccccc1)c1cccc(Cl)c1 | 3.3% | 39.8µM* | -9.7% | -18.4% | 1.8% | 0.1%
CC(=O)CCc1oc2ccc(C)cc2c1-c1ccccc1 | -2.9% | 0.1% | -8.0% | 1.5% | 1.5% | -1.9%
COc1cccc(N2CCc3c(C)nc4ccc(Cl)cc4c32)c1 | 5.0% | 0.8% | -3.0% | 8.6% | -43.3% | -1.7%
CN(C)c1ccc(/C=N/NC(=O)c2ccccc2O)o1 | 0.0% | 22.4µM* | ? | -6.1% | . | ?
SMILES | LmPK inhibitor | Sm TGR block | Tb PYK inh | RE007 growth inh | NS1 inh | SARS PLpro yeast
Oc1c(Cl)cccc1C=Nc1cc(C(F)(F)F)ccc1N1CCCC1 | -8.5% | -11.8% | -30.9% | 3.6% | 14.9% | 2.4%
COc1cc(-c2nnc(SCCOc3cc(C)cc(C)c3)o2)cc(OC)c1OC | . | 35.5µM* | -3.7% | . | . | .
Cc1ccccc1N=Cc1cccc(O)c1O | -25.3% | 5.01µM* | 6.4% | . | -45.9% | -86.2%
CCOc1ccc(S(=O)(=O)NCCSCc2ccco2)cc1 | 0.6% | ? | -4.5% | 7.6% | -10.0% | -4.1%
O=C(Nc1ccc(Cl)cc1)NC1CCCCC1Cc1ccco1 (stereo not drawn) | 3.1% | -13.5% | -5.9% | 6.3% | -128.2% | -27.8%
O=C(O)CCc1ccc(-c2cccs2)n1-c1ccc(C(=O)O)cc1 | 0.1% | 7.94µM* | -19.5% | 4.3% | 15.7% | 3.5%
C[C@@H](CO)NC(=O)c1ccc2c3n(nc2c1)-c1ccccc1CO3 | 14.1µM* | 13.4% | ? | -17.0% | -5.7% | -3.9%
CCN(CC)c1ccc(N=Nc2ccc(S(=O)(=O)N(C)C)cc2)c(S(=O)(=O)NCC[n+]2ccccc2)c1 | . | . | 0.9% | . | . | .
COc1ccc(NC(=O)/C(Cl)=C(/Cl)S(=O)(=O)Cc2ccc(C)cc2)cn1 | 1.4% | 2.51µM* | 11.0% | ? | -231.1% | -33.9%
N#Cc1ccc(N2C(=O)[C@@H]3C(C(=O)c4cnccn4)=NN[C@@H]3C2=O)cc1 | 3.0% | 8.91µM* | -4.3% | -0.7% | -3.6% | -2.6%
CCCSC1=C(C#N)C(c2cccs2)C(C(=O)Nc2ccccc2)=C(C)N1 (stereo not drawn) | 1.6% | 35.5µM* | 2.5% | -5.0% | -2.1% | -10.6%
CCOc1cc(C(c2c(C)[nH]n(-c3ccccc3)c2=O)c2c(C)[nH]n(-c3ccccc3)c2=O)ccc1O | . | 3.16µM* | -0.4% | . | . | .
O=c1cc(-c2ccccc2F)oc2ccccc12 | 0.6% | 1.1% | 1.6% | 63.1µM* | -7.5% | -29.3%
C=CCc1c(C)[nH]c2c(OC)cccc2c1=S | 2µM* | 2.6% | ? | 0.4% | -0.1% | -2.7%
COc1ccc(-c2nc3sc(CCNC(=O)c4cc(Cl)ccc4OC)c(C)n3n2)cc1 | . | 3.6% | -3.2% | . | . | .
CCc1nc(N)c(C#N)c(-c2ccco2)c1C | -2.6% | 0.0% | 3.0% | 0.0% | -1.7% | 2.8%
Cc1ccc(CN2CCSc3ccc(C(=O)N4CCN(c5ccc(Cl)cc5)CC4)cc32)cc1 | . | 4.2% | -5.5% | . | . | .
COc1cc(C)c(C)cc1S(=O)(=O)Nc1cccc(-c2ccc(N3CCOCC3)nn2)c1 | . | 3.3% | -5.2% | . | . | .
O=C(CSc1nnc(-c2ccco2)o1)c1ccccc1 | -2.2% | 25.1µM* | -11.7% | -29.1% | -3.8% | 0.0%
COC(=O)C(CCCCNC(=O)OCc1ccccc1)NC(=O)CN (stereo not drawn) | -9.5% | 79.4µM* | -6.3% | 9.5% | -2.9% | 3.9%
CCOc1ccc(NC(=O)C(c2ccccn2)N(C(=O)CCl)c2ccc(OC)cc2)cc1 (stereo not drawn) | 2.6% | 44.7µM* | -17.8% | -15.2% | ? | -13.6%
